# According to publication PMC4336329 (PLoS ONE, 2015):
# The whole screen tested about 310,000 compounds, of which about 14,000 (4.5%) showed an effect of 50% or more. Effects have a minus sign here. The full list was thinned out, with strong results kept by preference.
# Molecular target: human ether-à-go-go-related gene (hERG) potassium channel (human, UniProt Q12809)
# Assay: primary screen, population patch clamp on CHO cells stably expressing hERG; higher = less effect of the substance
# 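Also: peak tail current of the secondary pulse compared with the same well before compound.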
# human ether-à-go-go-related gene (hERG) potassium channel, sequence (Q12809 whole entry, looked up): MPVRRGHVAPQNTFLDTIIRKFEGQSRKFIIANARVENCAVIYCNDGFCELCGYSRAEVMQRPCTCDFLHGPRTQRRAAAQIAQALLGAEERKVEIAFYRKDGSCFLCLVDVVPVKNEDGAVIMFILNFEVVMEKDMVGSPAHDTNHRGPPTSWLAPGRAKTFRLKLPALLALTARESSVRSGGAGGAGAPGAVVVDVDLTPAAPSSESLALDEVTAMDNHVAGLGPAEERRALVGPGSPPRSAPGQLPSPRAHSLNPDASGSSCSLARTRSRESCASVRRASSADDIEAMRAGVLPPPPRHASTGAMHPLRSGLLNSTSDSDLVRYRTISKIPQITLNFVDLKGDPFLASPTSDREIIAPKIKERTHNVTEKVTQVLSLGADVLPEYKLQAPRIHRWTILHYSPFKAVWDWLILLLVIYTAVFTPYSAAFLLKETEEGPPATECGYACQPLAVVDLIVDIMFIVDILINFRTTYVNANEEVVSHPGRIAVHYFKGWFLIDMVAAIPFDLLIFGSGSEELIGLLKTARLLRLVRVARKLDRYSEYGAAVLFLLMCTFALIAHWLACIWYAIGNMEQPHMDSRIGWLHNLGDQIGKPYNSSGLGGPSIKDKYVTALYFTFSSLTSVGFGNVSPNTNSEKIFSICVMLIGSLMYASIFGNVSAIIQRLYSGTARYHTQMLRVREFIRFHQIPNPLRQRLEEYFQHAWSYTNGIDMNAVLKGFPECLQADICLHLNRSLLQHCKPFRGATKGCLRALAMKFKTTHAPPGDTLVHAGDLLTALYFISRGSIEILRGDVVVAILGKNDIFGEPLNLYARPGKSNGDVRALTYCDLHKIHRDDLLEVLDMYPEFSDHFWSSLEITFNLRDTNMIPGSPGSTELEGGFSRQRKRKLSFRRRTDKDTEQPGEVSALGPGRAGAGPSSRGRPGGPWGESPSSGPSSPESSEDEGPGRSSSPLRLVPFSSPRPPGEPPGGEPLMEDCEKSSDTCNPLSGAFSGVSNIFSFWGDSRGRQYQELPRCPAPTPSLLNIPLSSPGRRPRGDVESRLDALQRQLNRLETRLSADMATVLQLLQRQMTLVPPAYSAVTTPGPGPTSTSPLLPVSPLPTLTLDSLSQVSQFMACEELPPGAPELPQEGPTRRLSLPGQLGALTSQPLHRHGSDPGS
row,Structure (SMILES),"hERG current change (%, negative = inhibition) at 10uM [%]"
1,CCOc1ccccc1NC(=O)C(c1ccccc1)N1CCN(C(=O)c2ccco2)CC1 (stereo not shown),-57.7
2,Cc1ccc(-c2nnc(NC3CCCCC3)c3ccccc23)cc1S(=O)(=O)N1CCN(C)CC1,-54.6
3,COc1ccc(S(=O)(=O)NC(CC(=O)N2CCC3(CC2)OCCO3)C(C)C)cc1 (stereo not shown),10.9
4,CCCCCCCOC(=O)c1nc(Cl)c(Cl)c(N)c1Cl,-4.56
5,CCc1ccccc1NC(=O)CCCN1C(=O)C2CC=CCC2C1=O (stereo not shown),12
6,O=C(Cn1cnc2scc(-c3ccccc3)c2c1=O)NCc1ccco1,-24.9
7,O=C(c1cccc(-n2cccc2)c1)N1CCN(S(=O)(=O)c2ccc(F)cc2)CC1,-34.7
8,O=C(NCC(=O)N(c1cccnc1)C(C(=O)NC1CCCC1)c1ccccc1F)c1ccco1 (stereo not shown),-0.301
9,CCc1ccc2nc(N=C(N)N)nc(C)c2c1,-14.3
10,COc1ccc(CN(C)Cc2c(O)ccc3cc(Br)ccc23)cc1OC,-37.3
11,CCCSc1nc2c(c(=O)n(C)c(=O)n2C)n1Cc1ccc(C)cc1,-3.8
12,Cl.OC(COCc1ccccc1)CN1CCN(Cc2ccc3c(c2)OCO3)CC1 (stereo not shown),-45
13,N/C(Cc1ccc(Cl)cc1Cl)=N\OC(=O)Cc1ccccc1,7.08
14,COc1cc(N(Cc2ccccc2)Cc2ccccc2)c2ncn(C(C)C)c2c1,6.37
15,CCOCCCNC(=S)N(CCN(CC)CC)Cc1cc2cc3c(cc2[nH]c1=O)OCCO3,7.75
16,COc1ccc(S(=O)(=O)n2cccc2)c(OC)c1,5.65
17,CC(C)c1ccc(NC(=O)CSc2nc(=O)n(CCN3CCOCC3)c3c2CCC3)cc1,-41.5
18,O=C(CCn1c(=O)[nH]c2ccsc2c1=O)N1CCN(c2cccc(Cl)c2)CC1,-52.3
19,O=C(c1ccccc1Cl)N1CCN(Cc2ccc3c(c2)OCO3)CC1,-21.1
20,COCCn1c(SCC(=O)N2CCC(C)CC2)nc2c([nH]c3ccccc32)c1=O,-19.8
21,CN1CCN(CCOC2c3ccccc3CSc3ccc(Cl)cc32)CC1.O=C(O)/C=C\C(=O)O (stereo not shown),-57.2
22,COc1ccc(NC(=S)N2CCN(c3ccc([N+](=O)[O-])cc3)CC2)cc1OC,-77.3
23,Cc1ccc(S(=O)(=O)Nc2c(C)n(C)n(-c3ccccc3)c2=O)cc1C(=O)OC(C)C(=O)N(C)c1ccccc1 (stereo not shown),-10.5
24,Cc1cc(NC2CCCCC2)n2c(n1)nc1ccccc12,-55.1
25,COc1ccc(Br)cc1CN(C)C(=O)Cc1ccc(OC)c(S(=O)(=O)N2CCOCC2)c1,-41
26,CC(=O)Nc1cc2c(cc1C(=O)c1ccc(C)cc1)OCCO2,5.77
27,CSc1ccc(/C=C/C(=O)c2ccc(NC(C)=O)cc2)cc1,12.6
28,COc1ccc(CNC(=O)c2c(C)cc(=O)oc2C)cc1,-26.8

row,Structure (SMILES),"hERG current change (%, negative = inhibition) at 10uM [%]"
1,Cc1nn(CCC(=O)Nc2cccc(C#N)c2)c(C)c1S(=O)(=O)N1CCCCC1,-1.67
2,COc1ccc(S(=O)(=O)N(CC(=O)NC2CC2)c2ccc(C)cc2)cc1,-0.125
3,Cc1ccnc(NC(=O)c2cccc(S(=O)(=O)NCc3ccccc3)c2)c1,-34.6
4,CCOC(=O)C1CN(S(=O)(=O)c2ccc(OC)cc2)c2cc(S(=O)(=O)CC)ccc2O1 (stereo not shown),-52
5,O=C(NC(=S)Nc1ccccc1N1CCCC1)c1ccc(-c2cccc([N+](=O)[O-])c2)o1,-26.7
6,COc1ccc(C)cc1NC(=O)c1ccc(S(=O)(=O)N2CCOCC2)cc1,2.48
7,COC(=O)C1=C(CN2CCN(C)CC2)NC(=O)NC1c1cc(C)ccc1C (stereo not shown),-41
8,CC(NC(=O)c1ccccc1[N+](=O)[O-])C1CC2CCC1C2 (stereo not shown),5.96
9,Cc1cc(C)cc(NC(=O)C2CCN(S(=O)(=O)c3ccc4c(c3)NC(=O)C(C)S4)CC2)c1 (stereo not shown),8.79
10,O=C(Cn1cc2c(n1)CCCC2)N1CCCC1,5.98
11,CCOc1ccc(C(=O)Nc2nnc(C)s2)cc1OCC,-4.04
12,CCOC(=O)C1(Cc2cccc(OC)c2)CCN(C2CCOCC2)CC1,-68.7
13,O=C(CSc1ccc2nnc(-c3ccccn3)n2n1)Nc1ccc(F)cc1F,-30.4
14,CCN(CC)CCNC(=O)c1cn(CC)c2ccc(S(=O)(=O)N(C)C3CCCCC3)cc2c1=O,-67.2
15,CCOc1cc(CNCC(C)C)c(Cl)cc1OCC(=O)Nc1ccccc1,-15.2
16,Cc1ccc(C)c(SCC(=O)Nc2oc(C)c3c(C)n[nH]c(=O)c23)c1,-52.4
17,CCN1CCN(Cc2ccc(NC(=O)c3cc(NC(=O)c4cncc(-c5cccs5)c4)cc(OC)c3)cc2C(F)(F)F)CC1.O=C(O)C(F)(F)F,9.85
18,Nc1cncc(C(=O)O)c1 [26671297],4.06
19,CNC(=S)NCC(O)c1ccc([N+](=O)[O-])cc1 (stereo not shown),5.5
20,Cl.NS(=O)(=O)c1ccc(CCNCc2cc(Br)ccc2OCc2ccccc2F)cc1,-75.9
21,COc1ccc(CN2CCOCCOCCN(Cc3ccc(OC)cc3)CCOCCOCC2)cc1,-77.3
22,CN(CC(=O)Nc1ccc(N2CCOCC2)cc1)C(=O)c1cc(F)c(F)cc1Cl,-38.3
23,Cc1ccc(C)c(NC(=O)c2sc(Cl)nc2-c2ccccc2)c1,13.9
24,O=C(c1ccco1)N(Cc1cccc(Cl)c1)C1CCS(=O)(=O)C1 (stereo not shown),-59
25,COc1cccc(C(=O)C2CCCN(C(=O)c3ccccn3)C2)c1 (stereo not shown),3.77
26,Cc1ccccc1N1CC(O)(c2ccccc2)[N+]2=C1SCC2.[Br-] (stereo not shown),-19.5
27,Cc1cccc(C(=O)NN2C(=O)C3C(c4ccccc4)C=CC(c4ccccc4)C3C2=O)c1 (stereo not shown),3.83
